Measurements: PubChem BioAssay AID841 (Emory University Molecular Libraries Screening Center, 2007)
The campaign covered roughly 140,000 compounds. About 2,100 (1.5%) were called active. The sample as a whole holds a higher share of actives than the screen did. Values without a mark were called inactive. Rule as the data show it: active = protection mostly above about 24% (no sharp cut-off); inactive = mostly below about 26%.

Experiment: blockers of measles virus-induced cell death – single point, MLSMR library, absorbance, measles RdRp inhibitor project, primary screen (AID 841)
Conditions: Measles virus-infected cells, CPE protection, at 4 µM, active compounds read high

Structure (SMILES)	protection (pct of control)
CCOc1ccc2nc(C(=O)N3CCCC(C)C3)sc2c1 (stereo unspecified)	14.9%
COc1ccc(Br)cc1C(=O)NC(=S)Nc1cc(-c2nc3ccccc3[nH]2)ccc1C	3.52%
CN(C)CCOC(=O)C(c1ccccc1)C1(O)CCCC1 (stereo unspecified)	2.07%
CCCC(=O)N1c2ccc(-c3csc(N)n3)cc2CC1C (stereo unspecified)	79.2% (active)
CCCCn1c(=O)c(CCC(=O)OCC(=O)Nc2ccc(C)c(Cl)c2)nc2ccccc21	23.4%
CC(=O)Nc1ccc(S(=O)(=O)NC2(C(F)(F)F)C(=O)Nc3c2c(=O)[nH]c(=O)n3Cc2ccccc2)cc1 (stereo unspecified)	10.5%
CSc1ccc(/C=C/C(=O)NC23CC4CC(CC(C4)C2)C3)cc1	2.59%
Cc1c(NC(=S)NCc2ccc(F)cc2)cccc1[N+](=O)[O-]	18%
CC1CCCN(S(=O)(=O)c2ccc(N(C(=O)c3cnccn3)C(C(=O)NC3CCCCC3)c3cccs3)cc2)C1 (stereo unspecified)	5.77%
Cc1ccc(N(C(=O)C(F)(F)F)C(C(=O)NC2CCCCC2)c2ccncc2)cc1C (stereo unspecified)	29.7%
Cc1cc(C(=O)CSc2nc(N)cc(=O)[nH]2)c(C)n1-c1cccc(F)c1	24.8%
CNC(=S)N/N=C/c1ccc(OCc2ccccc2)c(Br)c1	4.55%
COc1ccc(C(F)(F)F)cc1N/C=C\c1nnnn1-c1ccc(C)cc1	30.4% (active)
Cc1ccc(S(=O)(=O)N2CCOCC2)cc1C(=O)NC(=S)N(Cc1ccccc1)C(C)C	21.7%
O=C(NNc1ccccn1)c1ccc(Cl)nc1	3.74%
CCn1c(O)c(N=NC(=O)c2cccc(S(=O)(=O)N3CCCCC3)c2)c2ccccc21	28.2%
COc1cc2c(cc1/C=C1/NC(=O)N(c3ccccc3)C1=O)OCO2	22.7%
CC1(C)CCc2nc(SCc3ccccc3)c(C#N)cc2C1	17.7%
COc1ccc(CCNC(=O)C2CCN(c3nn4c(=O)cc(C)nc4s3)CC2)cc1OC	0.06%
CCc1cc(C(=O)OC)c(NC(=O)CC2Sc3ccc(C(F)(F)F)cc3NC2=O)s1 (stereo unspecified)	11.3%
CCOC(=O)CNC(=O)/C=C/c1c(Cl)cccc1Cl	1.29%

Structure (SMILES)	protection (pct of control)
COc1ccccc1CC(=O)Nc1ccc([N+](=O)[O-])cc1OC	14.5%
C=CCSc1nnc(Cn2c(=O)sc3ccccc32)n1C	12.3%
CC(=O)Nc1ccc(NC(=O)c2sc3nc4c(c(-c5ccc(C)cc5)c3c2N)CCC4)cc1	9.68%
Cc1nc2cc(NC(=O)CSc3nc4c(C)cccc4cc3C#N)ccc2s1	7.78%
CCCc1cc(=O)[nH]c(SCc2ccc(C#N)cc2)n1	2.18%
COC(=O)Cc1ccc(N(Cc2ccccc2F)S(=O)(=O)c2ccc(Br)cc2)cc1	18.5%
COc1ccc(NC(=O)COC(=O)Cn2c(C)nc3ccccc32)cc1OC	50.1% (active)
CCCCC(NS(=O)(=O)c1ccc(C)cc1)C(=O)Oc1ccc2c3c(c(=O)oc2c1)CCC3 (stereo unspecified)	9.68%
CCOC(=O)CNC(=O)CSc1nnnn1-c1cc(C)ccc1C	4.67%
CCOC(=O)c1c(NC(=O)Cn2nc(C(F)(F)F)cc2C)sc2c1CCC2	20.5%
CCC1S/C(=N/N=C/c2ccco2)NC1=O (stereo unspecified)	7.36%
COCCOC(=O)c1c(C)oc2cc(Br)c(OCC(N)=O)cc12	16.4%
Cc1nn(-c2ccccc2)c(Cl)c1C(=O)Nc1ccccc1	5.22%
C/C(=N/NC(=S)Nc1ccccc1)c1ccc2c(c1)OCO2	20.8%
COc1ccc(F)cc1S(=O)(=O)Nc1ccc2c(c1)OCO2	5.59%
CCCCCCCCC(=O)NCCOc1ccccc1	6.49%
Cc1ccc(NC(=O)CN(C)Cc2ccc(F)cc2)c([N+](=O)[O-])c1	64.2% (active)
C=C(C)c1cccc(C(C)(C)NC(=O)NC2CCCC2)c1	2.05%
C/C(=N/NC(=O)c1ccc(Br)o1)c1ccc(C)o1	13%
O=C(NC(CC(=O)N1CCN(c2ccccc2)CC1)c1ccccc1)c1ccccc1Cl (stereo unspecified)	5.39%
CC1CN(S(=O)(=O)c2ccc(C(=O)Nc3sccc3C(N)=O)cc2)CC(C)O1 (stereo unspecified)	9.47%

Structure (SMILES)	protection (pct of control)
COc1ccc(Cl)cc1C(=O)NCc1cn(C)nc1C	42.3% (active)
Cc1cc(=O)n2nc(N3CCCC(C(=O)N4CCN(C)CC4)C3)sc2n1 (stereo unspecified)	14.9%
O=C(Nc1ccc2c(c1)OCCO2)C1CCCN(c2ncccn2)C1 (stereo unspecified)	7.15%
c1n[nH]c(NCc2ccc3c(c2)OCO3)n1	47.6% (active)
Cc1cccc(Nc2nc3c(S(=O)(=O)c4ccccc4)nnn3c3ccccc23)c1C	4.8%
O=C(O)c1ccc2c(c1)C(=O)N(NC(=O)c1ccc(O)cc1)C2=O	16.8%
O=C(/C=C/Nc1ccccc1)c1cnc(-c2ccccc2)s1	62.4% (active)
Cc1ccc(-c2cc(C(=O)N/N=C/C=C/c3ccccc3)n[nH]2)o1	25.7%
Cc1ccc(-n2ncc3c(Nc4cccc(C(=O)O)c4)ncnc32)cc1	7.56%
COc1ccc(NC(=O)CSc2nnc(-c3cccs3)n2Cc2ccco2)cc1OC	5.61%
CCCCCOC(=O)NCCOC(=O)Nc1ccc(C(=O)OCC)cc1	3.01%
Cc1cccc(Cn2c(SCCO)nc3c2c(=O)n(C)c(=O)n3C)c1	38.3% (active)
CC1(C)CC(=O)C2=C(C1)Nc1cc(C(=O)c3ccccc3)ccc1NC2c1ccccn1 (stereo unspecified)	2.11%
O=C(CN1CCCCCC1)N1c2ccccc2Sc2ccc(C(F)(F)F)cc21	27.8% (active)
Cc1cc(C)c(S(=O)(=O)c2ccccc2)c(OC(=O)c2c(F)cccc2Cl)n1	38.9% (active)
CO/N=C(\N)c1ccc([N+](=O)[O-])cc1	2.5%
CCOC(=O)C1CCN(C(=O)/C=C/c2cc(OC)c(OC)c(OC)c2)CC1	18%
CCCc1cc(=O)[nH]c(SCc2cc(=O)oc3c(C)c(C)ccc23)n1	29.1%
COC(=O)[C@H](C)[C@H]1C[C@]1(C)[C@H](NC(=O)OCc1ccccc1)c1ccccc1	3.04%
